Each molecule was assayed on LOC_OS01G13800-cb001 (assay: thermal shift delta Tm vs DMSO control; higher = stronger stabilization (binding)). Conditions: 12.5 µM; protein concentration 2 µM.
Method in brief: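 The melting temperature shift given here is a triplicate mean, measured against protein that received only DMSO. Melting temperatures came from Boltzmann fits of differential scanning fluorimetry data on E. coli-expressed, purified rice kinase domain constructs. Each 19.5 μl well contained 2 μM kinase, 100 mM potassium phosphate pH 7.5, 150 mM NaCl, 10% glycerol, 5 × SYPRO Orange and compound in DMSO. Plates were scanned from 25°C to 95°C at 0.05°C/s.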

| SMILES | thermal shift delta Tm |
| --- | --- |
| C[C@H](CN(C)C)Oc1nc(Nc2cc3cccc(Cl)c3cn2)cnc1C#N | 0.1 °C |
| CN1c2ccccc2C(=O)Nc2cnc(Nc3ccc(N4CCC(O)CC4)cc3)nc21 | -0.58 °C |
| CCNc1nc(Nc2cc(F)c(C(=O)N3CCOCC3)cc2OC)ncc1C(F)(F)F | 0.11 °C |
| COc1cc2ncnc(Nc3ccc(Oc4ccccc4)cc3C)c2cc1OC | -0.47 °C |
| O=C1NC(=O)/C(=C/c2cccc(C(F)(F)F)c2)S1 | 0.24 °C |
| COc1ccc(C(=O)Nc2sc3c(c2C(N)=O)CCCC3)cc1OC | 0.6 °C |
| C#Cc1cccc(Nc2ncnc3cc(OCCOC)c(OCCO)cc23)c1 | 0.74 °C |
| FC(F)(F)c1ccc(/C=C/c2nc(COc3ccc(CCCCn4ccnn4)cc3)co2)cc1 [Mubritinib (TAK 165)] | 0.16 °C |
| CNC(=O)Nc1ccc(-c2nc(N3CC4CCC(C3)O4)c3cnn(C4CCC5(CC4)OCCO5)c3n2)cc1 | 0.32 °C |
| CC(C)(C)NS(=O)(=O)c1cncc(-c2cc(F)c3nc(N)nn3c2)c1 | 0.1 °C |
| C[C@@H]1CN(CC(=O)Nc2ccc3c(c2)Cc2cccc(-c4cc(=O)cc(N5CCOCC5)o4)c2S3)C[C@H](C)O1 | 0.28 °C |
| COCCOc1ccc2c(c1)ncn2-c1ccc2cccc(N3CCC(N)CC3)c2n1 | -0.56 °C |
| Cc1ccc(NC(=O)c2ccc(CN3CCN(C)CC3)cc2)cc1Nc1nc(-c2cccnc2)cs1 [Masitinib (AB1010)] | 0.24 °C |
| Cn1cc(-c2cnn3c(N)c(Br)c([C@@H]4CCCNC4)nc23)cn1 | 0.21 °C |
| COc1ccc(-c2cc3c(C)nc(N)nc3n([C@H]3CC[C@H](OCCO)CC3)c2=O)cn1 | 0.31 °C |
